Assay results published in the supplement of paper PMC6607015.
Structures can show the parent of a compound that is named as a salt.

These molecules were tested on A431 (assay: LBPA endosome anti-LBPA integrated intensity (sum per cell), Z-score; higher = more LBPA staining). Settings: compound concentration in added solution (µM; 5 µl added to 20 µl cells): 10; 18 h.
How it was run: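 Four 20× images per well were taken of HeLa MZ or A431 cells that had been seeded at 3,500 per well in 20 µl onto 5 µl of 10 µM compound solution in duplicate 384-well imaging plates. Before imaging, cells were incubated 18 h, fixed in 4% PFA and stained with 6C4 anti-LBPA antibody, filipin, propidium iodide and CellTracker green. Values are Z-scores normalised in AcuityXpress from MetaXpress-derived per-cell integrated LBPA or filipin intensity, either whole-cell or within LBPA endosomes.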

SMILES	LBPA endosome anti-LBPA integrated intensity (z-score)
CC(=O)Oc1cc(C(F)(F)F)ccc1C(=O)O [Triflusal]	-0.556
O=C(CCCN1CCC(O)(c2ccc(Br)cc2)CC1)c1ccc(F)cc1 [Bromperidol]	2.59
CCOc1ccccc1OCC1CNCCO1 (stereo not given) [Viloxazine hydrochloride]	-0.217
N=C(N)NC(=N)NCCc1ccccc1 [Phenformin hydrochloride]	-0.459
N=C(N)NC(=O)Cc1c(Cl)cccc1Cl [Guanfacine hydrochloride]	-0.503
N[C@@H](Cc1cc(I)c(Oc2ccc(O)c(I)c2)c(I)c1)C(=O)O [Liothyronine]	-0.519
Cc1onc(-c2c(Cl)cccc2Cl)c1C(=O)N[C@@H]1C(=O)N2[C@@H]1SC(C)(C)[C@@H]2C(=O)O [Dicloxacillin sodium salt hydrate]	-0.319
CCCC(=O)Nc1ncnc2c1ncn2[C@@H]1O[C@@H]2COP(=O)(O)O[C@H]2[C@H]1OC(=O)CCC [Bucladesine sodium salt]	-0.466
c1ccc2c(CC3=NCCN3)cccc2c1 [Naphazoline hydrochloride]	-0.505
NC(=O)c1cc[n+](CC2=C(C(=O)[O-])N3C(=O)[C@@H](NC(=O)[C@@H](c4ccccc4)S(=O)(=O)O)[C@H]3SC2)cc1 [Cefsulodin sodium salt]	-0.471
CCN[C@H]1C[C@H](C)S(=O)(=O)c2sc(S(N)(=O)=O)cc21 [Dorzolamide hydrochloride]	-0.573
CN(C)CCOc1ccc(/C(=C(/CCCl)c2ccccc2)c2ccccc2)cc1 [Toremifene]	2.64
CN(C)C(=O)C(CCN1CCC(O)(c2ccc(Cl)cc2)CC1)(c1ccccc1)c1ccccc1 [Loperamide hydrochloride]	2.04
CCn1cc(C(=O)O)c(=O)c2cc(F)c(N3CCN(C)CC3)cc21 [Pefloxacine]	-0.525
Cc1ccc2c(c1)c1c3n2CCNC3CCC1 (stereo not given) [Pirlindole mesylate]	0.0753
CCS(=O)(=O)CCn1c([N+](=O)[O-])cnc1C [Tinidazole]	-0.319
Cc1ccc(Cl)c(Nc2ccccc2C(=O)O)c1Cl [Meclofenamic acid sodium salt monohydrate]	-0.528
CN1CCCN=C1/C=C/c1cccs1 [Pyrantel tartrate]	-0.533
CC(C)NCC(O)c1ccc(O)c(O)c1 (single isomer, unassigned; (-)) [(-)-Isoproterenol hydrochloride]	-0.173
CCCCN(CCCC)CCC(O)c1cc2c(Cl)cc(Cl)cc2c2cc(C(F)(F)F)ccc12 (stereo not given) [Halofantrine hydrochloride]	1.7

SMILES	LBPA endosome anti-LBPA integrated intensity (z-score)
C#Cc1cccc(Nc2ncnc3cc(OCCOC)c(OCCOC)cc23)c1 [Erlotinib]	1.24
CN1CCN(C(c2ccccc2)c2ccc(Cl)cc2)CC1 (stereo not given) [Chlorcyclizine hydrochloride]	1.56
CC(C)[C@H](N)C(=O)OCCOCn1cnc2c(=O)nc(N)[nH]c21 [Valacyclovir hydrochloride]	-0.418
CN[C@H](CC(C)C)C(=O)N[C@H]1C(=O)N[C@@H](CC(N)=O)C(=O)N[C@H]2C(=O)N[C@H]3C(=O)N[C@H](C(=O)N[C@H](C(=O)O)c4cc(O)cc(O)c4-c4cc3ccc4O)[C@H](O)c3ccc(c(Cl)c3)Oc3cc2cc(c3O[C@@H]2O[C@H](CO)[C@@H](O)[C@H](O)[C@H]2O[C@H]2C[C@](C)(N)[C@H](O)[C@H](C)O2)Oc2ccc(cc2Cl)[C@H]1O [Vancomycin hydrochloride]	-0.435
Nc1ccc(S(=O)(=O)NC(=O)c2ccccc2)cc1 [Sulfabenzamide]	-0.476
Nc1ccc(S(=O)(=O)Nc2ccc(Cl)nn2)cc1 [Sulfachloropyridazine]	-0.463
CCN(CC)CCOC(=O)C(c1ccccc1)C1CCCCC1 (stereo not given) [Drofenine hydrochloride]	1.02
N=C(N)NCCN1CCCCCCC1 [Guanethidine sulfate]	-0.647
Cc1cc(-n2c(=O)[nH]c(=O)n(C)c2=O)ccc1Oc1ccc(SC(F)(F)F)cc1 [Toltrazuril]	-0.328
CN(C)CCC=C1c2ccccc2COc2ccccc21 [Doxepin hydrochloride]	1.38
CN1CCCCC1CCN1c2ccccc2Sc2ccc([S+](C)[O-])cc21 (stereo not given) [Mesoridazine besylate]	0.975
CN1CCC(=C2c3ccccc3C=Cc3ccccc32)CC1 [Cyproheptadine hydrochloride]	2.41
Cc1cccc(C)c1NC(=O)C(C)N (stereo not given) [Tocainide hydrochloride]	-0.343
CS(=O)(=O)Nc1ccc([N+](=O)[O-])cc1Oc1ccccc1 [Nimesulide]	-0.535
COC(=O)C1=C(C)NC(C)=C(C(=O)OCC(C)C)C1c1ccccc1[N+](=O)[O-] (stereo not given) [Nisoldipine]	0.222
CCCCNc1c(C(=O)OCC)c(C)nc2c1cnn2CC [Tracazolate hydrochloride]	0.273
CN(N=O)C(=O)N[C@@H](C=O)[C@@H](O)[C@H](O)[C@H](O)CO [Streptozotocin]	-0.585
NS(=O)(=O)c1cc2c(cc1Cl)NCNS2(=O)=O [Hydrochlorothiazide]	-0.538
NCc1ccccc1CC(=O)N[C@@H]1C(=O)N2C(C(=O)O)=C(CSc3nnnn3CC(=O)O)CS[C@H]12 [Ceforanide]	-0.318
COc1cc2nc(N(C)CCCNC(=O)C3CCCO3)nc(N)c2cc1OC (stereo not given) [Alfuzosin hydrochloride]	1.37
